Measured values as given in PubChem BioAssay AID651812 (National Center for Advancing Translational Sciences (NCATS), 2012).
Among all 2,100 compounds or so, about 650 (31%) were called active. Not shown: some 16% with an inconclusive outcome. This is one part of the list. Unmarked numbers belong to inactive results. Calls follow the shape of the dose curve; as a rule, active = well fitted inhibition curve with a large enough effect; inconclusive = small, poorly fitted or top-dose-only effect; inactive = flat fitted curve, though single readings scatter.

Test: qHTS for inhibitors of Vif-A3G interactions: Cherry picks; also: nearly all actives have a fitted effect of over 80% in size; as to activity, negative = fluorescence increase: % of control where 0% means no effect
Details: HeLa A3G-eYFP + Vif (tagged APOBEC3G with the HIV-1 protein that degrades it), 24 h; Potency: eYFP fluorescence increase; series mostly up to 36.9 µM; activity, negative = fluorescence increase: at the top concentration
Outline: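 HeLa cells stably expressing A3G-eYFP and Vif, cultured overnight then exposed to compounds at several concentrations for 24 hours at 37 C, 5% CO2; cellular yellow fluorescence (488 nm ex, 500-530 nm em) imaged on Acumen, MG132 positive control.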
Potency is read from the fitted curve at half-maximal effect.

| SMILES | activity, negative = fluorescence increase | Potency |
| --- | --- | --- |
| CC1=C(n2nnc3ccccc32)C(c2ccccc2)C(C#N)=C(N)O1 (centres undefined) | -11.3% [at 46.1 µM] |  |
| CC1Cc2cc(S(=O)(=O)CCC(=O)NCc3ccc(Cl)cc3)ccc2N1C(=O)C1CC1 (centres undefined) | -12.7% [at 46.1 µM] |  |
| CC(=O)c1cc(NC(=O)c2ccc(C)cc2)c(=O)oc1/C=C/N(C)C |  | 16.4 µM (active) |
| Cc1ccc2nc(C)c(C(=O)NN=C3CCCCCC3)n2c1 | 1.33% |  |
| O=C1NC(c2ccccc2Br)=N/C1=C\c1ccco1 | 2.97% [at 46.1 µM] |  |
| CCN(CC)c1ccc(/C=N/NC(=O)c2ccco2)c(O)c1 | -14.9% |  |
| O=c1[nH]c2ccccc2nc1/C=C(\O)c1cccs1 |  | 18.4 µM (active) |
| COc1ccc(/C=C/c2ccnc3ccccc23)c(OC)c1 | -24.9% [at 46.1 µM] |  |
| O=C(Nc1ncccn1)c1ccc([N+](=O)[O-])o1 | -21.8% |  |
| C=CCNC(=S)N/N=C/c1ccc(C)cc1C | 7.22% [at 46.1 µM] |  |
| N#C/C=C/N1CCN(C(=O)c2ccco2)CC1 | -0.0719% |  |
| CC(=O)N1CCc2nc3sc(C(=O)c4ccc(F)cc4)c(N)c3c(C(F)(F)F)c2C1 |  | 18.4 µM (active) |
| NC(=O)c1ccc(NC(=O)C#Cc2ccccc2)cc1 | -1.03% |  |
| CCN(Cc1ccccc1)c1ccc(/C=C(\C#N)c2ccccn2)cc1 | -5.57% [at 46.1 µM] |  |
| O=[N+]([O-])c1ccccc1C1Nc2cccc3cccc(c23)N1 | 9.33% [at 46.1 µM] |  |
| O=C1[C@@H]2[C@@H](CN3CN(c4ccccc4)N=C(c4ccccc4)[C@@]23c2ccccc2)C(=O)N1c1ccccc1 | -0.0506% [at 46.1 µM] |  |
| O=C1CSC(=S)N1Cc1cccnc1 |  | 16.4 µM (active) |
| O=c1c2ccccc2nc(/C=C/c2ccc([N+](=O)[O-])o2)n1CCCO |  | 18.4 µM (active) |
| CCOc1ccccc1C1CC(=O)NC2=C1C(=O)CCC2 (centres undefined) | -0.477% |  |
| Nc1nc2n[nH]nc2c(=O)[nH]1 | -21.5% |  |
| CC(C)=CCn1c2ccc(NC(=O)NCc3ccc(F)cc3)cc2c(=O)n1C | -6.27% |  |
| CC(=O)Nc1ccc(NC(=O)C/C(C)=N/NC(N)=S)cc1 | 4.54% [at 46.1 µM] |  |
| N#CC1=C(N)Oc2cc(N)ccc2C1c1ccc(F)cc1F (centres undefined) |  | 18.4 µM (active) |
| N#CC(=Cc1ccccn1)c1nc(-c2ccc(Cl)cc2)cs1 |  | 6.27 µM (active) |
| COc1ccc2nc(NC(=O)c3ccc([N+](=O)[O-])o3)sc2c1 | -10.5% |  |

| SMILES | activity, negative = fluorescence increase | Potency |
| --- | --- | --- |
| CN(C)CCCN(C(=O)/C=C/c1cccs1)c1nc2ccc(F)cc2s1 | -28.8% [at 46.1 µM] |  |
| CCOC(=O)N1CCC(Nc2nc3ccccc3nc2NS(=O)(=O)c2ccc(Cl)cc2)CC1 | 0.827% [at 46.1 µM] |  |
| Cc1ccc(-n2c(O)c(/C=C3/C(c4ccccc4)=Nc4ccccc43)c(=O)[nH]c2=O)cc1 | -3.5% |  |
| CCC(C)Sc1cccc(-c2nc3cc(C)ccn3c2NC2CCCCC2)c1 (centres undefined) | 10.8% [at 46.1 µM] |  |
| Cc1cc(NC(=O)Nc2nnc(N(C)Cc3ccccc3)s2)ccc1Br | -0.0185% [at 46.1 µM] |  |
| CCN(CC)c1ccc2cc(-c3nnc(-c4cccc(Cl)c4)o3)c(=O)oc2c1 |  | 1.3 µM (active) |
| O=[N+]([O-])c1ccc(N=Nc2ccc(O)c3ccccc23)cc1 | -0.327% |  |
| COc1ccc2c(Cl)c(C(=O)N/N=C3\CCCC(=O)C3)sc2c1 |  | 17.7 µM (active) |
| CCOC(=O)C(C(=O)OCC)C(Nc1cccc(Br)c1)c1ccccc1 (centres undefined) | -2.02% |  |
| O=C(c1[nH]c(C(F)(F)F)nc1-c1ccccc1)N1CCN(c2ccccc2)CC1 | -8.65% |  |
| CC1=NOC(=O)/C1=C\c1ccc(-c2ccc(Br)cc2)o1 | -8.38% |  |
| COc1ccc(CN(C(C)=O)c2cccc(C)c2C)cc1 | -5.97% |  |
| C/C(=N\NC(=S)NCc1ccccc1)c1cccs1 | -8.35% [at 46.1 µM] |  |
| Nc1nc(SCc2ccc(Cl)cc2Cl)nc2nc3c(cc12)CCCC3 |  | 23.1 µM (active) |
| Oc1sc(C=Nc2ccccc2)c2ccccc12 |  | 16.4 µM (active) |
| CN(C)c1ccc(/C=C/c2ccnc3ccc(N)cc23)cc1 |  | 18.4 µM (active) |
| Cc1sc2ncnc(SCC(=O)NC(C)(C)C)c2c1C | 0.117% [at 46.1 µM] |  |
| CC(C)N1CCc2c(sc(NC(=O)c3ccc(S(=O)(=O)N4CCOCC4)cc3)c2C#N)C1 |  | 20.6 µM (active) |
| O=C(N/N=C/c1ccc2c(c1)OCO2)c1cc(-c2ccncc2)nc2ccccc12 | -7.14% |  |
| CCOc1ncccc1C(=O)NCc1ccc(OC)cc1 | -0.568% |  |
| COc1ccc2nc(SCC(=O)N3CC(=O)Nc4ccccc43)c(C#N)cc2c1 |  | 23.1 µM (active) |
| Cc1ccccc1-n1c(/C=C/c2c(C)n(C)c3ccccc23)nc2ccccc2c1=O |  | 8.2 µM (active) |
| CCC(C)[C@H](NC(=O)N1CC(=O)Nc2ccccc21)C(=O)Nc1ccccc1C (some centres undefined) | 2.3% |  |
| Cn1cc(/C=C2\SC(=S)N(NC(=O)c3cccc(Cl)c3)C2=O)c2ccccc21 |  | 3.66 µM (active) |
